This is part of a sample that, as a whole, favours compounds with a hit. Of some 83,000 tested, about 20% had one in any assay.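 Results are percent growth after 48 hours of single-concentration exposure. 100 means growth as in untreated cells, lower positive values show inhibition; negative values down to -100 show cell death.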 Values without a mark were called inactive. Active and inactive are the calls of the source.
tested on: A498 renal; assay: NCI-60 one-dose screen, 48 h (100 = growth as untreated, 0 = no growth, -100 = all killed); conditions: 10 µM unless noted
Description: Growth inhibition of the A498 human tumor cell line is measured as a screen for anti-cancer activity. Cells are grown in 96 well plates and exposed to the test compound for 48 hours. Compounds are tested at a single concentration, which is 10^-5 M for most compounds. The reported endpoint is percent growth (GI% or GIPRCNT), where numbers from 0 - 100% represent growth inhibition, and numbers from -100% - 0 represent cell death. For example, a value of 40 represents 60% growth inhibition. A value of 0 means no net growth occurred over the course of the experiment. A value of -40 indicates 40% of cells at the beginning of the experiment died by the end of the experiment. A value of -100 means all cells are dead at the end of the experiment.
NCI-60 Human Tumor Cell Lines Screen was performed using the standard one-dose NCI protocol, which is described in more detail at https://dtp.cancer.gov/discovery_development/nci-60/default.htm.
Compounds with GIPRCNT values below 10 were considered active. Activity score was based on GIPRCNT using the following formula: […]
Score is 0 for GIPRCNT values of 100 or above, 50 for GIPRCNT values of 0, and 100 for GIPRCNT values of -100.

Structure (SMILES) | growth
Cc1ccc(-n2cc(/C=N/NC(=O)c3ccncc3)c(-c3ccc(S(C)(=O)=O)cc3)n2)cc1 | 88.2%
CCN1CCN(C(=O)[C@]23CCC(C)(C)C[C@H]2C2=CC[C@@H]4[C@@]5(C)Cc6c([nH]c7ccccc67)C(C)(C)[C@@H]5CC[C@@]4(C)[C@]2(C)CC3)CC1 | 97.5%
CCOC(=O)c1c(NC(=O)c2ccccc2C(F)(F)F)sc2c1CCC(=O)C2 | 85.2%
Cc1ccc(C2=Nn3c(nnc3-c3ccccc3)SC2)cc1 | -12.4% (active)
CC(=O)c1ccc(Nc2nc(SCC(C)C)nc(-c3ccc(F)cc3)c2C#N)cc1 | 117%
CNC(=O)c1cc(-c2ccc(NS(=O)(=O)c3ccc(C)cc3)cc2)nc2cccnc12 | 106%
O=C(O)c1cn(C2CC2)c2cc(N3CCN(C(=O)CN4C(=O)CSC4=O)CC3)c(F)cc2c1=O | 101%
Cc1ccc2c(c1)Oc1nc(N)c(C#N)c(N)c1C2Sc1ccc(F)cc1 (stereo not given) | -99.3% (active)
COc1ccccc1-n1cc(C#N)c(N)c1C(=O)c1ccc(C)cc1 | 74.9%
Nc1ccccc1NC(=O)c1ccc(NC(=O)C/C=C/c2cccnc2)cc1 | -16.4% (active)
COc1ccc(Cn2cc3c(c2-c2cc(OC)c(OC)c(OC)c2)CCc2c(CN4CCOCC4)noc2-3)cc1 | -0.0936% (active)
COC(=O)c1[nH]nc2c1C1(C(=O)N(C)c3ccccc31)C(C#N)=C(N)O2 (stereo not given) | 90.2%
O=C(NCc1ncc[nH]1)c1ccc(-c2nc3ccc4[nH]ncc4c3c3c2CCCC3)cc1 | -13.7% (active)
COc1cc(-c2nn(C(C)(C)C)cc2-c2ccnc(NCCCNS(=O)(=O)c3ccc(C)cc3)n2)ccc1Cl | 30.9%
COc1ccc(N2CCN(C3=C(Cl)C(=O)C(C)=C(C)C3=O)CC2)cc1 | 108%
O=C(O)c1ccc(-n2cc(CNc3cc(F)c(F)c(F)c3)c(-c3cccc(F)c3)n2)cc1 | 99.4%
COc1cc2nc(Cl)nc(Nc3cccc(C4=Nc5c(N)nc(N)nc5NC(c5ccc(Cl)cc5)C4)c3)c2cc1OC (stereo not given) | 99.4%
COc1cc2c(cc1OC)C(Sc1ccc(C)cc1)c1c(nc(N)c(C#N)c1N)O2 (stereo not given) | -54.7% (active)
CCn1c(SCC(=O)Nc2cccc(C(=O)/C=C/c3ccc(C)cc3)c2)nc2ccccc2c1=O | 94.2%
NC(N)=Nc1ccc(Oc2cccc(NC(N)=Nc3ccc(I)cc3F)c2)cc1 | 86.8%

Structure (SMILES) | growth
CCC1=Cc2cc(OC)ccc2OC12C=Cc1cc(OC)ccc1O2 (stereo not given) | 3.41% (active)
O=C(O)c1ccc(-n2cc(CNc3cc(F)c(F)c(F)c3)c(-c3ccc(F)cc3)n2)cc1 | 97.6%
COc1ccccc1-n1cc(C#N)c(N)c1C(=O)c1ccc(Br)cc1 | 60.6%
CCOc1cccc(-c2nc3sccn3c2-c2ccnc(S(C)(=O)=O)n2)c1 | 73.3%
CC1(C)NCCC[C@]2(C)[C@H]3C/C(=N\O)C4[C@@H]5C[C@@](C)(CO)CC[C@]5(C)CC[C@@]4(C)[C@]3(C)CC[C@@H]12 (stereo not given in full) | 96.1%
C=C(C)[C@@H]1CC[C@]2(COC)CC[C@]3(C)[C@H](CC[C@@H]4[C@@]5(C)CCCNC(C)(C)[C@@H]5CC[C@]43C)[C@@H]12 | 62.3%
Nc1ncc(-c2ccc(NS(=O)(=O)c3ccc(Cl)c(Cl)c3)cc2)[nH]1 | 85.1%
CN1CCN(c2ccc(/C=N/Nc3nc4ccccc4c(=O)n3-c3ccccc3)cc2)CC1 | 89.8%
COc1cc(/C=C2\C(=O)Nc3cc(Cl)ccc32)ccc1OCc1ccc(F)cc1 | 94.2%
CCCn1cnc2c(c1=N)C(c1ccc(OC)cc1)c1sc3c(CC)cccc3c1O2 (stereo not given) | -11.5% (active)
COc1ccc2c(c1)c(CC(=O)[Se]CC#N)c(C)n2C(=O)c1ccc(Cl)cc1 | -17.1% (active)
COc1cc(-c2nn(C(C)(C)C)cc2-c2ccnc(NCCCNS(=O)(=O)c3ccc(F)cc3)n2)ccc1Cl | 51.9%
O=C(CSc1nnc(-c2ccc3nc(-c4ccccc4)[nH]c3c2)o1)Nc1ccc(C(=O)/C=C/c2ccccc2)cc1 | 95.9%
N/C(=N\C(N)=N\c1nc2ccccc2s1)c1cccc(F)c1 | 97.1% [5 µM]
O=C(NNc1nc2cc(F)ccc2n2c(CN3CC4CNCC4C3)ccc12)c1cnccn1 (stereo not given) | 36.9%
CC(=O)c1cc(C(=O)c2ccc(Br)cc2)n2cc(C)cc(C)c12 | 76.8%
C=CCN(C)S(=O)(=O)/N=C1\NC(=O)NC1=C(Cl)Cl | 97.6%
C=CCOc1cccc(/C=C2\SC(=S)N(C3CC(=O)N(c4ccc(Br)cc4)C3=O)C2=O)c1 (stereo not given) | 105%
Cn1ccnc1C(=O)/C=C/c1ccc(NC(=O)c2c(F)c(F)c(F)c(F)c2F)cc1 | 113%
CC1(C)CC[C@]2(C(=O)N3CCOCC3)CC[C@]3(C)C(=CC[C@@H]4[C@@]5(C)C/C(=C/c6ccco6)C(=O)C(C)(C)[C@@H]5CC[C@]43C)[C@@H]2C1 | 68.7%

— PubChem BioAssay (NCI)
